Pf Dd2 growth = P. falciparum Dd2 growth inhibitors, primary screen, SYBR Green fluorescence, single dose replicates. AID 1159554, 2015. activity change, % at 10 µM. actives 2.3% (n = 94,000). 72 h; stronger effect = lower value; in the data active = activity change below about -80%; inconclusive = no clear call, values can overlap the other calls
T cruzi growth-1 = T. cruzi intracellular proliferation inhibitors, primary screen, cell-based, beta-gal Tulahuen parasites, NIH3T3 host, luminescence; T. cruzi beta-gal in NIH3T3, GalScreen luminescence, 90 h; inhibition, % at 8.34 µM; actives 5.9% (n = 77,000);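 active = mean inhibition above about 93%, with at least 55% of replicates each passing it, limit read from the data, passing the limit was not always enough; inconclusive = only one of those two conditions holds; inactive = neither condition holds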
C diff growth = C. difficile growth inhibitors, primary screen, HTS; Clostridium difficile clinical isolate growth, OD600, 24 h; stronger effect = lower value; growth activity, negative = inhibition, % at 16 µg/mL (by protocol); actives 0.25% (n = 86,000);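 active = mean growth activity at or below -80% and every replicate also at or below -80%; inconclusive = mean at or below -80% but some replicate above -80%; inactive = mean growth activity above -80%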;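 note: 0% = DMSO wells and -100% = levofloxacin 16 µg/mL wells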
T cruzi growth-2 = T. cruzi intracellular proliferation inhibitors, confirmation, cell-based, NIH3T3 host, beta-gal parasite, luminescence, cherry-pick; shares compounds with T cruzi growth-1; T. cruzi beta-gal in NIH3T3, GalScreen luminescence, 90 h; inhibition, % at 8.35 µM; actives 72% (n = 5,600); AID 651739, 2012;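 active = mean replicate inhibition above about 95% and at least 55% of replicates individually reaching it, limit read from the data; inconclusive = only one of the two criteria is met; inactive = neither criterion is met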
T cruzi growth-3 = inhibitors of intracellular T. cruzi replication, confirmation, NIH3T3 host cells, beta-gal parasites, cherry-pick, set 2; inhibition, % at 2.09 µM; shares compounds with T cruzi growth-1; actives 21% (n = 5,600); T. cruzi beta-gal in NIH3T3, GalScreen luminescence, 90 h;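 active = mean inhibition above about 95%, with at least 55% of replicates also reaching it, limit read from the data; inconclusive = meets just one of the two conditions; inactive = meets neither condition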;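 note: plate controls were neutral control median for no effect and positive control median for full effect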
3T3 cytotox = cytotoxicity in mouse NIH/3T3 fibroblasts, confirmation, cytotoxicity control for T. cruzi proliferation inhibitor project, cell-based, cherry-pick, single point; actives 14% (n = 5,600); AID 651742, 2012; cytotoxicity (signal decrease), % at 8.35 µM; shares compounds with T cruzi growth-1; NIH/3T3 viability, CellTiter-Glo ATP luminescence, 90 h;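 active = mean signal decrease across replicates above about 35% based on untreated-well scatter, with enough replicates individually passing, limit read from the data; inconclusive = no rule stated though some were filed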;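 note: 0% = median of neutral control wells and 100% = median of positive control wells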
3T3 cytotox 2 = NIH/3T3 fibroblast cytotoxicity, confirmation, cytotoxicity control, cell-based, cherry-pick, single point, set 2 | actives 56% (n = 5,600) | shares compounds with T cruzi growth-1 | inhibition, % at 24.9 µM | NIH/3T3 viability, CellTiter-Glo ATP luminescence, 90 h;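 active = mean loss of cell viability signal at or above a set limit, and enough replicates individually reaching it; inconclusive = meets only the mean limit or only the replicate share; inactive = meets neither condition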;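 note: 0% = median of neutral control wells and 100% = median of positive control wells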
An asterisk follows results filed as active; ? = inconclusive; . = no result shown. Sampled rows, rich in hits. Any-hit rate of the full collection: about 6.7%.

SMILES | Pf Dd2 growth | T cruzi growth-1 | C diff growth | T cruzi growth-2 | T cruzi growth-3 | 3T3 cytotox | 3T3 cytotox 2
CCCC(=O)Nc1ccc2c(c1)OC[C@H](C)N(Cc1ccc(F)cc1)C[C@@H](C)[C@H](OC)CN(C)C2=O | -61 | ? | . | . | . | . | .
C[C@H]1CCCCO[C@@H](CN(C)C(=O)Nc2ccc(C(F)(F)F)cc2)[C@@H](C)CN([C@@H](C)CO)C(=O)c2cc(NS(=O)(=O)c3ccccc3)ccc2O1 | -51 | ? | 2 | ? | 107* | -10 | 18
COc1cccc(C#Cc2cnc3c(c2)C(=O)N([C@@H](C)CO)C[C@@H](C)[C@H](CN(C)C(=O)C2CCC2)O3)c1 | -65 | 51 | -1 | . | . | . | .
C[C@@H]1CN([C@H](C)CO)S(=O)(=O)c2ccc(-c3ccncc3)cc2O[C@H]1CN(C)C(=O)Nc1ccc(C(F)(F)F)cc1 | -42 | ? | 6 | 106* | 90 | 38* | 73*
CN(C)CC(=O)Nc1ccc2c(c1)[C@@H]1C[C@@H](CC(=O)NC3CCCC3)O[C@@H](CO)[C@@H]1O2 | 2 | -16 | . | . | . | . | .
COc1ccccc1-c1ccc([C@@H]2[C@@H](C#N)N(C(=O)C3CC3)[C@@H]2CO)cc1 | 21 | 104* | 2 | 37 | -11 | -8 | 12
C[C@H](CO)N1C[C@H](C)[C@@H](CN(C)CC2CCCC2)Oc2cc(C#CC3CC3)ccc2S1(=O)=O | -44 | ? | . | 104* | 94 | 7 | 105*
CCNC(=O)C[C@H]1CC[C@@H]2[C@@H](COc3ccc(NC(=O)c4cscn4)cc3C(=O)N2C)O1 | -2 | -46 | -12 | . | . | . | .
C[C@H](CO)N1C[C@H](C)[C@H](CN(C)C(=O)Nc2ccc(C(F)(F)F)cc2)OCCCC[C@H](C)Oc2ccc(NS(C)(=O)=O)cc2C1=O | -38 | 108* | 5 | 107* | 70 | -7 | 5
Cc1ccc(-c2cnc3c(c2)C(=O)N([C@@H](C)CO)C[C@H](C)[C@@H](CN(C)Cc2ccccc2F)O3)cc1 | -23 | 115* | 9 | 15 | -30 | -4 | 4
CCS(=O)(=O)Nc1ccc2c(c1)C(=O)N(C)C[C@H](OC)[C@@H](C)CN(Cc1nccs1)[C@H](C)CO2 | 18 | -13 | -5 | . | . | . | .
COc1ccc2c3c(n(C)c2c1)[C@H](CO)N(C)CC31CCN(S(=O)(=O)c2cccs2)CC1 | -47 | . | 0 | . | . | . | .
O=C(Nc1cccc(F)c1)N1CCCCN2[C@H](C1)[C@@H](c1ccc(C#CC3CC3)cc1)[C@@H]2CO | 5 | 85 | 47 | . | . | . | .
Cc1noc(C)c1S(=O)(=O)N(C)C[C@H]1Oc2ccc(NS(=O)(=O)c3ccccc3)cc2CC(=O)N([C@H](C)CO)C[C@H]1C | 1 | 34 | -6 | . | . | . | .
CCCC(=O)Nc1ccc2c(c1)OC[C@@H](C)N(C)C[C@@H](C)[C@H](OC)CN(C)C2=O | 0 | . | -3 | . | . | . | .
O=C(c1ccc(F)cc1)N1CC(=O)N2[C@H](CO)[C@@H](c3ccc(C#Cc4ccc(F)cc4)cc3)[C@@H]2C1 | -79 | . | 0 | . | . | . | .
COc1ccccc1C#Cc1ccc2c(c1)O[C@@H](CN(C)C)[C@H](C)CN([C@H](C)CO)S2(=O)=O | -59 | . | 3 | . | . | . | .
CC(C)CC#Cc1cnc2c(c1)C(=O)N([C@@H](C)CO)C[C@H](C)[C@@H](CN(C)Cc1cccc(F)c1)O2 | -9 | 102* | 3 | 108* | 83 | 17 | 105*
N#C[C@H]1[C@H](c2ccc(C#Cc3ccccc3F)cc2)[C@@H](CO)N1C(=O)C1CCC1 | -48 | 99* | 3 | 103* | 101* | -6 | 6
C[C@@H]1CCCCO[C@@H](CN(C)C(=O)Nc2ccc(C(F)(F)F)cc2)[C@H](C)CN([C@H](C)CO)C(=O)c2cc(NC(=O)Cc3ccccc3)ccc2O1 | -78 | ? | 9 | 106* | 104* | -20 | 16
CO[C@@H]1CN(C)C(=O)c2cc(NC(=O)C3CCC3)ccc2OC[C@@H](C)N(Cc2ccncc2)C[C@@H]1C | -2 | 6 | 2 | . | . | . | .
COc1cccc(S(=O)(=O)N(C)C[C@H]2OCc3ccccc3-c3ccccc3C(=O)N([C@@H](C)CO)C[C@@H]2C)c1 | -1 | 74 | -11 | . | . | . | .
C[C@H]1CCCCO[C@H](CN(C)C(=O)NC2CCCCC2)[C@@H](C)CN([C@@H](C)CO)C(=O)c2cc(NS(=O)(=O)c3ccc(Cl)cc3)ccc2O1 | -13 | 80 | -5 | . | . | . | .
CCCNC(=O)N1CC2(C1)[C@@H](c1ccccc1)[C@@H](CO)N2C(=O)C1CCCC1 | 13 | . | -5 | . | . | . | .
COCC(=O)Nc1ccc2c(c1)[C@H]1C[C@H](CC(=O)NCc3cc(F)ccc3F)O[C@@H](CO)[C@H]1O2 | 1 | 13 | 2 | . | . | . | .
SMILES | Pf Dd2 growth | T cruzi growth-1 | C diff growth | T cruzi growth-2 | T cruzi growth-3 | 3T3 cytotox | 3T3 cytotox 2
COc1ccccc1S(=O)(=O)N(C)C[C@H]1Oc2cc(C#CCC(C)C)ccc2S(=O)(=O)N([C@@H](C)CO)C[C@H]1C | -67 | 113* | 4 | 95* | 108* | 13 | 81*
C[C@@H]1CCCCO[C@H](CN(C)Cc2ccc(C(F)(F)F)cc2)[C@@H](C)CN([C@H](C)CO)C(=O)c2cc(N(C)C)ccc2O1 | -31 | ? | 15 | 112* | 16 | 25 | ?
CC(C)NC(=O)Nc1ccc2c(c1)C(=O)N([C@H](C)CO)C[C@@H](C)[C@@H](CN(C)Cc1ccc3c(c1)OCO3)OCCCC[C@H](C)O2 | -21 | -1 | 2 | . | . | . | .
CO[C@@H]1CN(C)C(=O)c2ccc(NC(=O)c3cc(C)on3)cc2OC[C@H](C)N(CC2CC2)C[C@@H]1C | -25 | -50 | . | . | . | . | .
O=S(=O)(N[C@H]1CC[C@@H](CCn2cc(Cc3ccccc3)nn2)O[C@@H]1CO)c1ccccc1F | -7 | 17 | -6 | . | . | . | .
C[C@H](CO)N1C[C@H](C)[C@@H](CN(C)Cc2ccc3c(c2)OCO3)OCCCC[C@H](C)Oc2ccc(NC(=O)c3ccncc3)cc2C1=O | 1 | 103* | -3 | 2 | 1 | -25 | -17

From PubChem
